Measured values as given in PubChem BioAssay AID1745856 (National Center for Advancing Translational Sciences (NCATS), 2022).
The whole screen tested about 120,000 compounds, of which about 270 (0.23%) were called active. Not shown: some 5% with an inconclusive outcome. The list comes from a sample in which actives are over-represented; it also holds similar structures and randomly drawn compounds. Unmarked numbers belong to inactive results. The call rests on the fitted dose curve.

experiment: Primary qHTS Assay for Foot and Mouth Disease Virus Antivirals against NCGC Sytravon and CBC Compound Libraries: Firefly Luciferase Signal; settings: FMDV antiviral cell assay; series mostly up to 57.5 µM; activity change, negative = inhibition: at the top concentration; further: nearly all actives have a fitted effect of over 60% in size
On the % scale 0 is the no-effect control and ±100 the full control effect; potency means the concentration at half of the fitted maximal effect.

SMILES | activity change, negative = inhibition [%] | Potency
COc1ccccc1NC(=O)c1cc2ccccc2cc1OCC(N)=O | 16.9 | –
Clc1ccc(CNc2n[nH]c(-c3ccco3)n2)c(Cl)c1 | 2.56 | –
O=C(OCc1ccc(Cl)cc1Cl)c1c(F)cccc1F | 29.2 | –
O=C(Oc1ccc(Br)cc1)c1cnccn1 | 142 | –
CNC(=O)NC(=O)CN1CCCC(c2nc3ccccc3o2)C1 (stereo not drawn) | -2.97 | –
COc1nc2ccccc2nc1N1CCC(C(=O)NCc2ccccc2)CC1 | -6.82 | –
Fc1ccc(-c2ccc(CNCc3ccccc3)o2)cc1 | 136 | –
CCC(=O)Nc1ccc(C)cc1-c1nnc(SCC(=O)Nc2cc(Cl)ccc2Cl)[nH]c1=O | -0.529 | –
O=C(Nc1ncn(Cc2ccc(Cl)cc2)n1)c1ccn(COc2ccc(F)cc2F)n1 | -5.05 | –
Cc1c(Cl)cccc1N(CC(=O)Nc1c(C)n(C)n(-c2ccccc2)c1=O)S(C)(=O)=O | -3 | –
Cc1ccc(NC(=O)c2nc(S(=O)(=O)Cc3cccc(C)c3)ncc2Cl)cc1 | – | 22.4 µM (active)
CCOc1ccc(CN2CCC(N(C)Cc3ccccc3)CC2)cc1 | 2.31 | –
COc1cc(OC)cc(C(NC(=O)NOCc2ccccc2)c2nccn2C)c1 (stereo not drawn) | 21.3 | –
COc1ccc(Nc2cc(C(=O)NCCCN(C)c3ccccc3)c3ccccc3n2)c(OC)c1 | -7.92 | –
O=C(CSc1n[nH]c(-c2cc(Cl)ccc2Cl)n1)N1CCCC1 | 14.1 | –
COC(=O)c1cccc(N=Cc2cc(Cl)ccc2O)c1 | 0 | –
CCOC(=O)c1cc(NCc2c(Cl)cccc2Cl)ccc1N1CCOCC1 | 19.6 | –
CC(=O)N1CCN(C(=O)CCC(=O)N2CCC(c3noc4cc(F)ccc34)CC2)CC1 | 5.39 | –
Cc1cnc2c(S(=O)(=O)N3CCN(C(C)CC#N)CC3)cccc2c1 (stereo not drawn) | 8.29 | –
CCOC(=O)c1cc(NC(=O)c2ccc(-c3ccccc3)cc2)ccc1N1CCOCC1 | -4.7 | –
Cc1ccc(N2CCN(C(=O)c3nn(C)c4c3CCc3sccc3-4)CC2)c(C)c1 | 18 | –
Cc1cc(C(F)(F)F)nn1Cc1nc2c3c4c(sc3ncn2n1)CCC4 | -9.93 | –
Cc1nn(CC(=O)NC(C)(C)C)c(C)c1S(=O)(=O)N1CCCC(C(=O)N2CCOCC2)C1 (stereo not drawn) | -2.97 | –

SMILES | activity change, negative = inhibition [%] | Potency
CCN1CCCC1CNC(=O)c1cccc2c(=O)c(C)c(-c3ccccc3)oc12 (stereo not drawn) | -14.1 | –
CC(C)(C)c1ccc(-c2nnc(-c3ccc(Br)o3)o2)cc1 | 227 | –
COc1ccc(C23CC4CC(CC(C4)C2)C3)cc1C(=O)NC(c1ccccc1)c1ccccc1 | -0.0842 | –
O=S(=O)(NCC12CC3CC(CC(C3)C1)C2)c1cccs1 | 0.0354 | –
Cc1ccc(-c2noc(-c3occc3Br)n2)cc1 | 193 | –
COC(=O)c1ccc(CNC(=O)CCCNC(=O)C(C)(C)C)cc1 | 2.4 | –
COC(=O)c1c(C)[nH]c(C(=O)N2CCCCCC2c2ccc(OC)cc2)c1C (stereo not drawn) | 27.9 | –
Cc1noc(C)c1CS(=O)(=O)c1ccc(Cl)cc1 | -0.357 | –
CCCS(=O)(=O)c1ncc(Cl)c(C(=O)Nc2scc(-c3ccccc3)c2C(=O)OCC)n1 | 12.2 | –
COCCn1c(-n2nc(C)cc2C)nc2c1c(=O)n(Cc1ccccc1F)c(=O)n2C | -7.87 | –
Cc1nc2cc(NC(C)C(=O)Nc3cccc(Cl)c3Cl)ccc2o1 (stereo not drawn) | 22 | –
COc1ccc(-c2nc(CSCC(=O)NC3CCCCCC3)c(C)o2)cc1OC | – | 14.1 µM (active)
Clc1ccc(CN2CCN(c3ncnc4nc[nH]c34)CC2)cc1 | 12.2 | –
O=C(NC12CC3CC(CC(C3)C1)C2)C1CCCO1 (stereo not drawn) | 0.929 | –
Cc1c(Cl)cccc1NC(=O)Cn1cc(C(=O)c2cccs2)c2ccccc21 | – | 7.08 µM (active)
Cc1cc(/C=C(/C#N)c2nc3ccccc3n2C)cc(C)c1O | 189 | –
O=C(NCc1cccnc1)C(F)(F)C(F)(F)C(F)(F)F | -6.42 | –
Cn1nc(CC(=O)Nc2cccc(Cl)c2)c2ccccc2c1=O | – | 8.91 µM (active)
CC(C)Oc1ccc(C2CC(=O)NC3=C2C(=O)CC(C)(C)C3)cc1 (stereo not drawn) | 24.8 | –
COc1ccc(/C=C2\Oc3cc(OS(=O)(=O)c4ccc(C)cc4)ccc3C2=O)c(OC)c1OC | 0.175 | –
CC(C)C(=O)NC(Nc1cccc(Cl)c1Cl)C(Cl)(Cl)Cl (stereo not drawn) | 3.54 | –
FC(F)(F)c1cnc(Sc2nnc(C3CC3)n2-c2ccccc2)c(Cl)c1 | -10.1 | –
CCCC(=O)Nc1cccc(-c2cc3cc(F)ccc3[nH]2)c1 | 0 | –

SMILES | activity change, negative = inhibition [%] | Potency
COc1ccc(C(=O)Nc2c(NCC3CCCCC3)c3ccccc3oc2=O)cc1OC | -1.4 | –
COc1cccc(NC(=O)CCCc2nc(C(C)C)no2)c1 | 9.4 | –
Cc1cc(C)c2c(c1)C(=O)CCC2 | 14.9 | –
CCCCn1c(=O)[nH]c(=O)c2c1nc(-c1ccc(OCC#N)c(OC)c1)n2C | -6.14 | –
Cc1cccc(NC(=O)c2cc3cc(Br)ccc3oc2=O)c1 | 16.6 | –
CCCn1nc(C(=O)Nc2ncc(Cc3ccc(F)cc3)s2)ccc1=O | – | 31.6 µM (active)
Cc1ccccc1NC(=O)CSc1nc(C2CC2)n(-c2ccccc2)n1 | 2.27 | –
COc1ccc(NC(=O)COC(=O)c2nn(C)c(=O)c3ccccc23)cc1Cl | 8.49 | –
CCn1nc(C(=O)Nc2nnc(Cc3ccccc3)s2)c2ccccc2c1=O | 15.9 | –
Cc1ccc(NC(=O)c2cccc(CS(C)=O)c2)c(C)c1 (stereo not drawn) | 0 | –
Cc1ccc(Cn2c(Br)nc3c2c(=O)n(C)c(=O)n3C)cc1 | 9.46 | –
COc1ccccc1Nc1cc(C(=O)NCCCN(C)C2CCCCC2)c2ccccc2n1 | – | 28.2 µM (active)
CCn1c(=O)c2sccc2n(CC(=O)N2CCOc3ccc(C)cc32)c1=O | -4.07 | –
CC1CCN(S(=O)(=O)N(C)Cc2ccc3c(c2)OCCO3)CC1 | -4.77 | –
COc1ccc(-c2cc(C(=O)N3CCN(CC(=O)N4CCOCC4)CC3)c3ccccc3n2)cc1 | 191 | –
O=C(NCc1ccccn1)C1c2ccccc2C(=O)N(C2CCCC2)C12CCCC2 (stereo not drawn) | 0.974 | –
Cc1cc(=O)n2c3ccccc3n(CC(O)CNc3ccc(Cl)cc3)c2c1C#N (stereo not drawn) | -3.73 | –
CCOc1cc(-c2nnc(SCC(=O)NC3CCCC3)nc2-c2ccc(OC)c(OCC)c2)ccc1OC | 38.3 | –
O=C(/C=C/c1ccc(Cl)cc1)OC1CCCCC1=O (stereo not drawn) | 131 | –
Cc1nc(NC(=O)C(C)Sc2nnc(-c3ccccc3F)n2CC(C)C)sc1C (stereo not drawn) | -18 | –
COc1ccc(Cl)cc1NC(=O)COC(=O)c1nn(C)c(=O)c2ccccc12 | 4.36 | –
O=C(c1ccn(COc2ccccc2)n1)N1CCN(Cc2ccc(Cl)c(Cl)c2)CC1 | -20.2 | –
